# Tests used:
# Test in all cases: PBM binding z-score (relative to random genomic background probes); higher = stronger binding; sequences stand for … in GC…GCGATTGACAGCGTAGAATGAAGG
# [1] = test system: FXR:RXRa (NR concentration 270 nM, RXRa partner concentration 90 nM)
# Outline: (§1)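 Each nuclear receptor dimer, without ligand, was incubated for 1 h on custom Agilent 4×180K protein-binding microarrays. Binding was detected with antibodies against each partner (one per run), and scanned fluorescence was regression-normalized. The binding z-scores are referenced to random human genomic background probes.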
# [2] = test system: LXRa:RXRa (NR concentration 270 nM, RXRa partner concentration 90 nM)
# Outline: as §1
# [3] = test system: LXRa homodimer (NR concentration 270 nM)
# Outline: as §1
# [4] = test system: LXRb:RXRa (NR concentration 270 nM, RXRa partner concentration 90 nM)
# Outline: as §1
# [5] = test system: LXRb homodimer (NR concentration 270 nM)
# Outline: as §1
# [6] = test system: PPARa:RXRa (NR concentration 270 nM, RXRa partner concentration 90 nM)
# Outline: as §1
# [7] = test system: PPARg:RXRa (NR concentration 180 nM, RXRa partner concentration 90 nM)
# Outline: as §1
# [8] = test system: PPARg:RXRa 270nM:90nM, anti-RXR (NR concentration 270 nM, RXRa partner concentration 90 nM)
# Outline: as §1
# [9] = test system: PPARg:RXRa 30nM:10nM, anti-RXR (NR concentration 30 nM, RXRa partner concentration 10 nM)
# Outline: as §1
# [10] = test system: PPARg:RXRa 90nM:30nM, anti-RXR (NR concentration 90 nM, RXRa partner concentration 30 nM)
# Outline: as §1
# [11] = test system: PPARg:RXRa DBDmut IVT, anti-RXR (DBD mutation: RXRa K156A/R161A, NR concentration 270 nM, RXRa partner concentration 90 nM)
# Outline: as §1
# [12] = test system: PPARg:RXRa IVT, anti-PPARg (NR concentration 270 nM, RXRa partner concentration 90 nM)
# Outline: as §1
# [13] = test system: PPARg DBDmut:RXRa IVT, anti-PPARg (DBD mutation: PPARg1 K132A/R137A, NR concentration 270 nM, RXRa partner concentration 90 nM)
# Outline: as §1
# [14] = test system: PPARg DBDmut IVT, anti-PPARg (DBD mutation: PPARg1 K132A/R137A, NR concentration 270 nM)
# Outline: as §1
# [15] = test system: PPARg homodimer (NR concentration 180 nM)
# Outline: as §1
# [16] = test system: PXR:RXRa (NR concentration 270 nM, RXRa partner concentration 90 nM)
# Outline: as §1
# [17] = test system: PXR homodimer (NR concentration 270 nM)
# Outline: as §1
# [18] = test system: RARa:RXR (NR concentration 270 nM, RXRa partner concentration 90 nM)
# Outline: as §1
# [19] = test system: RARa homodimer (NR concentration 270 nM)
# Outline: as §1
# [20] = test system: RARb:RXRa (NR concentration 270 nM, RXRa partner concentration 90 nM)
# Outline: as §1
Sequence,PBM binding z-score [1],PBM binding z-score [2],PBM binding z-score [3],PBM binding z-score [4],PBM binding z-score [5],PBM binding z-score [6],PBM binding z-score [7],PBM binding z-score [8],PBM binding z-score [9],PBM binding z-score [10],PBM binding z-score [11],PBM binding z-score [12],PBM binding z-score [13],PBM binding z-score [14],PBM binding z-score [15],PBM binding z-score [16],PBM binding z-score [17],PBM binding z-score [18],PBM binding z-score [19],PBM binding z-score [20]
AGTATTAGTTGAGACGAGGGCAACCGATAGGTTG,0.842,0.556,0.129,0.258,0.115,0.567,0.552,0.313,0.0784,0.559,-0.068,0.769,0.458,0.336,0.923,1.63,0.87,1.01,1.25,1.2
TCTTGTAGATCCGCAGGTTAAGAAAGCTGGCCAA,0.144,0.322,-0.25,0.303,-0.333,0.634,-0.592,1.34,2.55,1.87,1.29,-0.0295,0.383,-0.621,-0.223,0.161,-1.09,0.597,-0.725,0.136
TCTTGTAGATCACTAGAGGTTAAGAAAGTGCGCT,0.684,5.11,1.63,2.67,0.128,1.88,-0.00284,1.73,2.56,2.22,1.81,1.16,1.46,0.897,0.0426,3.04,0.56,1.74,0.205,1.03
ATCTCTAGGTAAAATTCAGTGAAAGATCGATAGA,0.583,0.493,0.422,0.121,0.916,0.171,0.606,0.699,0.552,0.917,1.48,1.53,0.966,1.25,1.04,-0.0781,0.481,-0.157,1.26,0.336
GGAACGAGGGCAAGTTCATAGCAGAGTTTGATGG,2.59,1.97,0.721,1.46,-0.0122,2.95,2.11,2.35,0.471,1.57,4.12,3.14,-0.982,-0.116,0.648,3.66,5.88,1.72,-0.259,3.37
AGAATGAGGTTATACGAAGATCAGGGAAGAAAGT,2.26,1.67,-0.199,1.54,-0.139,3.25,1.68,1.8,0.749,1.51,2.26,2.05,0.807,0.512,0.484,1.04,0.292,1.61,0.714,1.3
GCTGCTAGGTCAACTGATGGTCAGGTAAAGCTCG,4.16,2.9,0.318,2.37,0.0406,3.7,2.95,3.33,0.765,1.9,4.69,4.23,-0.376,-0.724,2.17,1.83,-0.677,3.15,0.327,4.45
GCGTCTGGGGCAAAGCAGGTTACCATAAGGTTGG,0.56,0.162,-0.429,0.26,-0.82,1.26,0.532,0.46,-0.355,0.0417,3.3,2.33,-0.833,-1.14,0.154,0.372,-0.589,0.843,-1.37,1.17
ATCGAAAGGTCGAAGATGAGTATACCCACCCGAA,3.83,3.21,0.43,2.41,0.732,4,2.52,2.37,1.04,1.8,-0.341,1.22,0.714,0.471,1.15,1.97,0.241,2.66,0.939,3.69
TCGAGTAGGTTACAAATGGGGCATTCAGCTTTCT,0.181,1.08,-0.216,1.01,-0.699,1.25,0.565,1.21,1.43,1.04,3.56,3.01,0.207,-0.201,0.131,0.0276,-0.499,0.475,0.267,0.54
CGAACGAGGGCAGGAGTTGATAGCAAATGCCGAT,-0.327,-0.217,-0.463,-0.569,-1,0.441,1.17,1.46,-0.21,1.07,1.98,1.44,-0.723,-0.762,-0.323,-0.216,-0.229,-0.159,-0.0684,1.8
TCATATAGGTAAACAGGTGAAACTCCGTAAGTTA,0.937,1.06,0.143,0.976,-0.264,2.64,2.96,3.47,4.07,3.7,5.13,4.56,1.07,1.38,1.21,0.711,0.237,1.28,0.733,0.76
AATGCAGGGTCATCGTAGGCCAGAGTACGCACAG,7.22,6.03,1.22,4.54,-0.0477,5.97,6.45,5.75,2.6,4.62,2.83,4.24,1.78,1.66,2.03,4.81,0.279,4.75,0.252,4.37
TCTGCTAGGTCAGTTGGTCAGCGAACGAGCTGCC,1.05,0.587,-0.495,0.166,0.433,1.57,0.47,1.87,1.06,1.38,2.76,3.21,-0.0304,0.518,0.0639,0.0473,-0.82,0.461,-1.14,3.55
ATCGAAAGGTCCTGAGGTGAGTATACAGAAAGGC,0.12,0.275,-0.698,0.248,-0.388,1.21,0.686,0.415,0.534,1.08,-0.172,0.777,0.834,0.602,0.413,0.102,-0.0977,0.895,0.0282,1.12
AGAATGAGGTTATACCTAGATCAGGGAAGAAAGT,1.65,1.87,-0.0251,1.31,-0.249,3.15,1.77,1.63,0.532,1.09,2.11,2.02,1.05,0.686,0.0294,0.87,0.227,1.44,-0.0854,1.19
AGAACGAGGGCACGCTGAGTTGAAAGCAGAGTAG,0.945,0.542,-0.955,0.276,-0.933,2.38,2.11,1.77,0.0784,1.03,3.49,3.67,0.808,0.246,0.111,1.36,-0.00968,1.1,-0.124,2.51
ATTGAAAGGTCGAGGTGAGTATAGAGAAAGGGAA,4.46,3.8,0.427,2.93,1.15,4.7,4.5,3.84,1.72,3.01,0.763,2.77,1.27,1.65,2.49,2.7,0.738,3.64,1.83,4.28
CAAACTAGGTCAGAGAGGTCAAAGTCCGTGCGTA,6.28,6.16,6.8,5.36,1.48,6.07,8.4,7.06,4.96,7.01,7.7,8.02,1.22,0.373,4.15,6.24,10.2,6.29,2.07,4.84
GATACAGGGACAGCTAGAGGCCAGAGTATGGAAA,-0.243,-0.821,-0.464,-0.674,-0.57,-0.178,0.636,-0.579,-0.2,-0.369,-0.328,-0.138,-0.157,-0.323,0.377,-0.289,0.168,0.0222,0.173,0.833
ATCTCTCGGTAAAGTTCAGTGAAAGATCGATAGA,1.03,1.46,1.39,1.3,1.34,1.6,1.08,2.68,1.12,2.32,0.0239,0.915,0.801,1.45,1.63,2.11,1.75,1.59,1.08,2.84
TAGCCTAGGTCGTTGGGCCAGTATAGTACGCATC,0.234,-0.0129,-0.222,0.178,-0.371,0.544,0.271,0.0972,-0.401,-0.153,-0.226,0.592,-0.845,-0.754,-0.186,-0.0683,-0.446,0.0528,-0.627,1.02
CAGCCTAGGTCAAGGCCAGTATAGGAGGAACGTT,3.62,2.26,-0.0783,1.7,-0.501,3.45,2.15,2.23,0.352,1.18,2.48,2.33,-0.75,-0.631,0.784,1.3,-0.176,1.93,-0.377,4.07
CGTCCAAGGTCATAGGAGGTCCGTGAAGACAGAT,7.45,5.69,0.811,3.99,0.8,5.61,4.52,5.1,1.5,3.67,3.08,3.47,0.84,0.63,3.87,4.93,1.26,4.68,1.62,5.04
GTACGAAGGTGAATAGGTCGTTGATGAGTAGGCG,0.531,0.661,-0.364,0.505,-0.557,2.15,1.38,1.87,0.421,1.22,1.5,2.19,-0.159,-0.129,0.859,0.754,-0.215,1.75,0.356,2.01
ATCTCTAGGTAAAGATAGTTCGGTGAATGCAAAT,0.128,1.18,0.268,0.0902,0.531,0.121,0.266,0.307,0.192,0.213,2.2,1.58,0.574,0.789,0.784,0.102,0.511,0.121,0.697,0.0855
ATATGTAGGTTAAGTGTCATTCAGGTTGGTTCGC,1.68,2.16,1.09,1.93,0.826,4.74,7.81,7.39,6.14,7.88,7.37,7.34,2.11,2.12,1.85,1.87,0.52,2.1,1.63,1.99
CATCAAAGTTCAACTAAGGTAACGTAAAGCACGC,7.36,6.82,5.03,4.54,3.07,5.03,3.96,4.67,2.12,3.32,0.365,1.94,1.26,1.35,3.92,5.93,5.95,4.5,3.5,5.37
TTACCAAGGTGAAACGTCGTTGATGCACGCCTTG,0.678,0.335,-0.246,0.141,-0.495,1.96,1.66,2.76,1.24,2.15,3.12,2.95,0.206,0.358,0.178,-0.0159,-0.972,0.592,-0.282,1.62
